Out of some 5,500 compounds screened, about 2,000 (36%) were called active. About 18% were inconclusive and are not listed. Cut-off read from the data, not from the text of the source: active = normalized growth mostly below about 0.91 (no sharp cut-off); inconclusive = no clear call, values can overlap the other calls; inactive = mostly above about 0.92. This is one part of the list.
Test: chemical genetic growth profiling, strain panel (AID 1159580);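 note: tested at 20 µM; growth read once vehicle control cultures reached saturation at 30 °C; 1 = growth at the plate median or of vehicle wells; lower values mean less growth of the strain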
Conditions: S. cerevisiae deletion strains, growth OD

Measured: normalized growth

Cc1[nH]c(=O)c(C#N)cc1-c1ccncc1
inactive: locus YAL013W, strain DEP1, stronger effect = lower value 1.02 | locus YAL040C, strain CLN3, stronger effect = lower value 1 | locus YCL061C, strain MRC1 (second series), stronger effect = lower value 1.01 | locus YDR363W, strain ESC2, stronger effect = lower value 1.04 | locus YER002W, strain NOP16, stronger effect = lower value 0.997 | locus YGR078C, strain PAC10, stronger effect = lower value 1.01 | locus YMR263W, strain SAP30, stronger effect = lower value 1.01 | locus YMR307W, strain GAS1, stronger effect = lower value 1.01 | locus YNL153C, strain GIM3, stronger effect = lower value 1.01 | locus YNL175C, strain NOP13, stronger effect = lower value 1.01 | locus YNL197C, strain WHI3, stronger effect = lower value 1.01 | locus YNL224C, strain SQS1, stronger effect = lower value 1.01 | locus YNL322C, strain KRE1, stronger effect = lower value 1.01 | locus YOR083W, strain WHI5 (second series), stronger effect = lower value 1.01 | locus YPL241C, strain CIN2, stronger effect = lower value 0.998

Source: PubChem BioAssay AID1159580 (chemical genetic matrix, 2015)
